Screening results (PubChem BioAssay)
uPA surface inh: inhibitors of cell surface uPA generation; cell surface uPA generation assay, qHTS; Potency, µM (highest dose often 38.3 µM), actives largely listed as inhibitors; 330,000 compounds, 0.31% hits; AID 540303; active = well fitted inhibition curve with a large enough effect; inconclusive = small, poorly fitted or top-dose-only effect; inactive = no such curve, though single readings can be large or run the other way; tested in mouse RAW 264.7 cells; note: nearly all actives have a fitted effect of over 55% in size
TRPV1 agonist: activates the human vanilloid receptor TRPV1. TRPV1-expressing cells, Fluo-8 calcium influx, agonist mode. 320,000 compounds, 0.19% hits. activation, % at 8.33 µM. Q8NER1. AID 540275; in the data active = activation above about 80%; inconclusive = between about 30% and that limit
Target sequence (Q8NER1 whole entry, looked up): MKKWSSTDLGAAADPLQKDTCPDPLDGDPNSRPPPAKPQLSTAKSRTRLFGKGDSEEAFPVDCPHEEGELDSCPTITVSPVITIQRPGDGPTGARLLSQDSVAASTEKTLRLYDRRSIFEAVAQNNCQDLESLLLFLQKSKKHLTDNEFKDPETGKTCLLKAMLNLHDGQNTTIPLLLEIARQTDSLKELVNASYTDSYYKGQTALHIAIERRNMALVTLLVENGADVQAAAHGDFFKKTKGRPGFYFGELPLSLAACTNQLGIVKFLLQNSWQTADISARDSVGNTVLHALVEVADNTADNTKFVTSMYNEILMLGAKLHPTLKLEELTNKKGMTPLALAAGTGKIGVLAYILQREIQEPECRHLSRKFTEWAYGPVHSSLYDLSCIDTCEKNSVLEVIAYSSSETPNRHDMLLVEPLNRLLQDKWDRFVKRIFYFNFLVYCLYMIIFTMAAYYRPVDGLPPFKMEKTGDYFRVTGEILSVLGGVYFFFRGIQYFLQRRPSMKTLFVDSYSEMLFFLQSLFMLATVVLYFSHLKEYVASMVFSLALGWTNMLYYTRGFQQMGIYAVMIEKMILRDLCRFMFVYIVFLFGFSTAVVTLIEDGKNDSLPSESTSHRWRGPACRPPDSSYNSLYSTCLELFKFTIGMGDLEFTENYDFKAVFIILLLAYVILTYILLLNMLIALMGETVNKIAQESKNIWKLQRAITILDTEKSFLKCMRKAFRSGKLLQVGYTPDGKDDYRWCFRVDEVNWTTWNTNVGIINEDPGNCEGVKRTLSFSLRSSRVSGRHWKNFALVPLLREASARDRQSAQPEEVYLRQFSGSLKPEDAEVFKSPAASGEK
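Fluo-8 calcium influx in TRPV1-expressing cells, kinetic read (ex 480/em 520 nm). Compound added and read 3 min for agonist activity, followed by capsaicin at EC20 final and 2 min further read for enhancement.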
RORgamma inh: ROR gamma (mouse) transcription inhibition; Drosophila S2 Gal4-RORgamma UAS-luciferase reporter, 20 h; P51450; AID 2551; Potency, µM (highest dose often 53.6 µM), actives largely listed as inhibitors; 310,000 compounds, 5.4% hits; note: nearly all actives have a fitted effect of over 60% in size
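Read-out: Photinus luciferase luminescence; inhibitors lower reporter signal. Insect Schneider cells with Gal4-ROR gamma fusion under metallothionein promoter, UAS reporter; 700 uM final copper sulfate induction, 20 hr, ambient temperature.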
TRPV1 potentiator: enhances activation of the human vanilloid receptor TRPV1 | Q8NER1 | TRPV1-expressing cells, Fluo-8 calcium influx, capsaicin EC20 potentiation | potentiation, % at 8.33 µM | 320,000 compounds, 0.02% hits; in the data active = potentiation above about 80%; inconclusive = between about 30% and that limit
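Cells expressing TRPV1 were dye-loaded with Fluo-8 and read kinetically: 10 s baseline, 3 min after compound (agonist portion), then 2 min after EC20 capsaicin (allosteric enhancer portion). Calcium-bound dye fluorescence at 480/520 nm.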
VP16 counter: counter-screen for ROR gamma inhibitors: Gal4-VP16 reporter | Drosophila S2 Gal4-VP16 UAS-luciferase, luminescence, 20 h | 310,000 compounds, 3.5% hits | Potency, µM (doses to about 53.6 µM), hits mostly inhibitors;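 note: Gal4-VP16 expression switched on by copper sulfate through the metallothionein promoter; nearly all actives have a fitted effect of over 50% in size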
Each line names hits and unclear results; the compound was inactive in the other large screens. This is a sample that favours compounds with a hit; in the whole collection about 5.8% have one here. Unless noted, calls come from the whole dose curve; as a rule, active = well fitted curve in the direction sought with a large enough effect; inconclusive = small, poorly fitted or top-dose-only effect, or another doubt; inactive = no such curve, though single readings can be large; an effect the other way counts as inactive or inconclusive.

CCC(C(=O)NC1CCCC1)n1c(SCc2cccc(C)c2)nc2ccncc21 (stereo unspecified)	RORgamma inh 10µM
O=C(Nc1ccc(C(F)(F)F)cc1)C(Cc1ccccc1)n1cccc1 (stereo unspecified)	TRPV1 agonist inconclusive (no result: uPA surface inh, RORgamma inh, VP16 counter)
O=C(/C=C/c1ccco1)NC(=S)Nc1nc(-c2ccc(Cl)cc2)cs1	RORgamma inh 14µM, VP16 counter inconclusive
COc1ccc(CNC(=O)c2ccc(C)cc2)cc1	none (no result: uPA surface inh, TRPV1 agonist, TRPV1 potentiator)
COc1ccc(-c2ccc(OC)c(C3C4C=CCC(C)C4C(=O)N3Cc3ccccc3)c2)cc1 (stereo unspecified)	none (no result: uPA surface inh, TRPV1 agonist, TRPV1 potentiator)
Cc1cc(C)c(N=C2C(=O)Nc3ccccc32)c(C)c1	none
COc1ccc(/C(C)=N/NC(=S)Nc2cc(C)ccc2C)cc1	RORgamma inh 2.8µM, VP16 counter 11µM
CCOC(=O)C(NC(=O)CC)C(O)c1cccc([N+](=O)[O-])c1 (stereo unspecified)	none
CC(NC(=S)NC1CCCCC1)C(c1cccs1)N1CCOCC1 (stereo unspecified)	RORgamma inh 8.9µM, VP16 counter inconclusive
O=C(Nc1nncs1)C12CC3CC(CC(C3)C1)C2	none
O=C(O)CSCc1cn2cc(Cl)ccc2n1	none
O=C1C[C@@H](O)[C@@H](O)[C@H]2[C@@H]3C(=O)N(C[C@@H]4CCCO4)C(=O)[C@@H]3CC[C@H]12	none (no result: uPA surface inh, TRPV1 agonist, TRPV1 potentiator)
CC(C)C[C@H](NC(=O)[C@@H]1CCCN1C(=O)[C@H](CO)NC(=O)[C@H](Cc1ccccc1)NC(=O)CNC(=O)[C@@H]1CCCN1C(=O)[C@@H]1CCCN1C(=O)[C@@H](N)CCCN=C(N)N)C(=O)O	none (no result: uPA surface inh, TRPV1 agonist, TRPV1 potentiator)
COc1ccccc1/C=C\C(=O)NCC(=O)N/N=C/c1cccc(OC)c1O	RORgamma inh 4.5µM, VP16 counter 7.1µM
CCOCCO	none (no result: uPA surface inh, TRPV1 agonist, TRPV1 potentiator)
S=C1NCN(Cc2ccccc2)CN1	none
O=c1c2cc(F)ccc2sn1-c1ccccc1	uPA surface inh inconclusive (no result: RORgamma inh, VP16 counter)
O=C(NCCOc1ccccc1)c1ccc2c(c1)OCO2	RORgamma inh 5µM, VP16 counter inconclusive
Fc1ccccc1-c1csc(=Nc2cccnc2)n1CCCn1ccnc1	RORgamma inh inconclusive
O=C(CCSc1nc2ccccc2s1)N/N=C/c1c(O)ccc2ccccc12	uPA surface inh inconclusive, RORgamma inh 1.4µM, TRPV1 potentiator inconclusive, VP16 counter 1µM
NCCC[C@H](N)CC(=O)N[C@H]1CNC(=O)[C@@H]([C@@H]2C[C@H](O)N=C(N)N2)NC(=O)/C(=C/NC(N)=O)NC(=O)[C@@H](CO)NC(=O)[C@@H](CO)NC1=O	none (no result: uPA surface inh, TRPV1 agonist, TRPV1 potentiator)
O=C(Nc1nnc(C2=COCCO2)o1)c1ccc(S(=O)(=O)N2CCCCC2)cc1	RORgamma inh 1.3µM, VP16 counter 3.2µM
Cc1ccccc1-n1c(=S)[nH]c2nc3c(cc2c1=O)COC(C)(C)C3	RORgamma inh 5µM, VP16 counter 11µM
Cc1cc(C)nc(NC(=S)Nc2cccc(Cl)c2Cl)c1	RORgamma inh 0.398µM, VP16 counter 1.78µM
Cc1ccccc1C(=O)O/N=C/c1c(N2CCOCC2)n(C)c2ccccc12	RORgamma inh 1µM, VP16 counter 2.8µM (no result: uPA surface inh)
Cc1ccc(C)c(NC(=S)NCc2ccccc2)c1	TRPV1 agonist inconclusive, RORgamma inh 3.2µM, VP16 counter 5µM
Cc1cc([N+](=O)[O-])ccc1-c1ccc(/C=N/NC(=O)c2ccc(Br)o2)o1	RORgamma inh 7.1µM, VP16 counter 7.9µM
Cc1cc(C)nc(N(C#N)CN2C(=O)c3ccccc3S2(=O)=O)n1	RORgamma inh 13µM, VP16 counter inconclusive
CCCCS/C(N)=N/N=C/c1cc(C)ccc1O	RORgamma inh 5.62µM, VP16 counter 5.01µM
CCN(CC)CCC(C)OC(c1ccccc1)c1ccccc1 (stereo unspecified)	uPA surface inh inconclusive
CCNC(=O)C/C(C)=N/NC(=O)C1CCCCC1	RORgamma inh 11µM, VP16 counter inconclusive
CCCCn1nnc(NC(=S)NC(=O)c2ccc(-c3cccc(Cl)c3Cl)o2)n1	RORgamma inh 1.3µM, VP16 counter 1.1µM
Cc1cc([N+](=O)[O-])nn1CC(=O)N1N=C(C(F)F)CC1(O)C(F)F (stereo unspecified)	none
O=C(Nc1ccccc1)C1=C[C@@H](c2ccc(Br)cc2)C[C@@H](OCCCCO)O1	RORgamma inh inconclusive, VP16 counter 7.1µM
Cc1csc(NC(=O)CSc2nnc(-c3ccc(S(=O)(=O)N4CCCC4)cc3)o2)n1	RORgamma inh 13µM
O=C(COCC(=O)Nc1cccc(C(F)(F)F)c1)Nc1cccc(C(F)(F)F)c1	RORgamma inh 22µM, VP16 counter inconclusive (no result: uPA surface inh)
CN1CCN(CCC(=O)N/N=C/c2ccccc2F)CC1	none
CCCCn1c(N)c(N(CC(C)C)C(=O)CSCC(=O)Nc2ccc(OC)cc2)c(=O)[nH]c1=O	none (no result: RORgamma inh, VP16 counter)
COc1ccccc1C(=O)OCC(=O)NC(C)CCc1ccccc1 (stereo unspecified)	none
Cc1ccc(C(=O)CN2C(=O)c3ccccc3S2(=O)=O)cc1	RORgamma inh 2.24µM, VP16 counter inconclusive (no result: TRPV1 agonist, TRPV1 potentiator)
CN=c1scc(C)n1/N=C/c1ccc(O)cc1O	RORgamma inh 0.63µM, VP16 counter 1.3µM
CNC(=S)N(CCc1c(C)[nH]c2ccc(OC)cc12)Cc1ccco1	none
CC(C)c1onc(-c2c(Cl)cccc2Cl)c1COc1ccc(/C=C/c2cccc(C(=O)O)c2)c(Cl)c1	VP16 counter 5.6µM (no result: uPA surface inh, TRPV1 agonist, TRPV1 potentiator)
CC1=CC(C)(C)N2C(=O)C3(SCC(=O)N3c3ccc(F)cc3)c3cc(C)cc1c32 (stereo unspecified)	RORgamma inh 16µM (no result: uPA surface inh)
Cc1cc(-c2ccccc2)nc(N/N=C/c2ccccc2F)n1	TRPV1 agonist inconclusive, RORgamma inh inconclusive, VP16 counter 18µM
CN(C)C(CNc1ccc([N+](=O)[O-])cc1C#N)c1ccccc1 (stereo unspecified)	none
COC(=O)CN1C(C)=Nc2ccc(C)cc2C1c1ccccc1 (stereo unspecified)	none
O=C(/C=C\c1ccco1)Nc1nc(-c2ccccc2)cs1	RORgamma inh inconclusive
CN(C)c1ncc2nc(-c3cc(F)cc(F)c3)c(=O)n(C[C@H]3CCCO3)c2n1	none (no result: uPA surface inh, TRPV1 agonist, TRPV1 potentiator)
O=c1c(O)c(-c2ccccc2)oc2ccc3occc3c12	none (no result: uPA surface inh, TRPV1 agonist, TRPV1 potentiator)
C=CCn1c(O)c(N=NC(=O)CNC(=O)c2ccco2)c2ccccc21	uPA surface inh 10µM
CCOc1ccccc1OCCCC(=O)Nc1nc2ccccc2[nH]1	RORgamma inh inconclusive
CCOC(=O)N1CCN(CC(=O)Nc2c(C(=O)OC)[nH]c3cc(C)ccc23)CC1	TRPV1 agonist inconclusive
CCOc1c(Cl)cc(CNCc2ccccn2)cc1OC	none
CCNCc1nc2cc(Cl)ccc2c(=O)[nH]1	RORgamma inh 6.3µM, VP16 counter 16µM
Cn1cccc1/C=C1\SC(=O)N(c2ccc(O)cc2)C1=O	RORgamma inh 2.82µM
COC(=O)c1cn(NC(=O)c2ccc3c(c2)OCO3)c(=O)c2ccccc12	TRPV1 agonist 80.5
